Screens (PubChem BioAssay)
Only some compounds are listed: those with a hit (about 4.2% of all), similar ones and a draw of the others.
RecA intein inh – Mtb RecA intein splicing inhibition; P9WHJ3; cell-free RecA intein splicing, fluorescence; inhibition, % (no concentration beside the values); 290,000 tested, 0.75% active; in the data active = inhibition above about 30%; inconclusive = no clear call, values can overlap the other calls
FBA Mtb inh – inhibitors of M. tuberculosis fructose-bisphosphate aldolase. purified M. tuberculosis FBA, fluorescence read-out. P9WQA3. 360,000 tested, 2.3% active. inhibition, % at 1 µM. AID 588726; in the data active = inhibition above about 27%
Target sequence (P9WQA3 whole entry, looked up): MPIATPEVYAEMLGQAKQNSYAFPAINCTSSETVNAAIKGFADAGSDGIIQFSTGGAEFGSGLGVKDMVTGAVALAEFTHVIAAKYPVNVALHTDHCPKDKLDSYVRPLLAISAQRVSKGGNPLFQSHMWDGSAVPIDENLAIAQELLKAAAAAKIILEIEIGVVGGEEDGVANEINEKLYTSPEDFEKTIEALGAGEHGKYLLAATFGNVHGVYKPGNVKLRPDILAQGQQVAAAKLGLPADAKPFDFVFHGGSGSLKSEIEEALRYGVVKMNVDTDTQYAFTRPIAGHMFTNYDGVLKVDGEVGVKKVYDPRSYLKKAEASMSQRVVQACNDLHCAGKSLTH
GDH-TPI inh – inhibits GDH-TPI coupling enzymes, artifact for Mtb FBA screen; inhibition, % at 4.8 µM; 360,000 tested, 1.2% active; GDH-TPI coupled enzyme counterscreen, NADH absorbance; AID 588335
CCHFV vOTU inh – blocks the CCHF virus ovarian tumor domain protease; AID 651958; 370,000 tested, 0.55% active; inhibition, % at 11.5 µM; CCHFV vOTU protease, Pep-AMC fluorescence
GFP chromo cs – counter-screen GFP chromophore formation inhibition. shares compounds with RecA intein inh. cell-free GFP chromophore formation, fluorescence. EC50, µM. 2,100 tested, 83% active. AID 434968; call rule not given here
Large screens that a line does not name were inactive (follow-up assays come after a bar, where shown). Rule as the data show it, unless noted: active = inhibition above about 30%; inactive = the rest.

Cn1[nH]c(CSc2ccc(Cl)cc2)cc1=O	RecA intein inh 93 | GFP chromo cs 27
Cc1c(C)n(O)c2ccc3nonc3c12	RecA intein inh 56 | GFP chromo cs 24
CC1(C(=O)Nc2cccc(NS(C)(=O)=O)c2)CCN1CCc1ccccc1 (centres undefined)	none (no result: RecA intein inh)
CCOC(=O)N1CCN(C(=O)C[C@H]2C[C@@]3(C(=O)OC)C(=C[C@H](C(C)C)O[C@@H]3C3CC3)N(CCC3=CCCCC3)C2=O)CC1	none (no result: RecA intein inh, FBA Mtb inh, GDH-TPI inh)
Cc1ccc(NC(=O)c2ccc(Cl)c(S(=O)(=O)Nc3c(C)n(C)n(-c4ccccc4)c3=O)c2)cc1Cl	none (no result: RecA intein inh)
O=C(Oc1ccc(N(C(=O)c2ccncc2)S(=O)(=O)c2ccc(Cl)cc2)cc1)c1ccncc1	RecA intein inh 38 | GFP chromo cs 33
S=c1[nH]nc(-c2cccnc2)n1/N=C/c1ccc(Br)s1	none
c1ccc2c3c(cc(N4CCOCC4)c2c1)OC1(N2CCOCC2)CCCCC1O3 (centres undefined)	FBA Mtb inh 89
Cc1cc(N2CCN(CCO)CC2)n2nc(C)nc2n1	none (no result: RecA intein inh, FBA Mtb inh, GDH-TPI inh)
CCCCNC(=O)C(NC(=O)c1cccc(C(F)(F)F)c1)C(=O)c1ccccc1 (centres undefined)	none (no result: RecA intein inh, GDH-TPI inh)
CC[n+]1ccc(/C=C2\Sc3ccccc3N2CCCS(=O)(=O)[O-])c2ccccc21	none
Cc1[nH][nH]c(=O)c1C(c1ccc(-c2ccc(Cl)c(Cl)c2)o1)c1c(C)[nH][nH]c1=O	RecA intein inh 97, CCHFV vOTU inh 43 | GFP chromo cs 0.66
Fc1ccc(Nc2nc(Oc3ccccc3F)nc(N3CCCC3)n2)cc1	none | GFP chromo cs 12
Cc1nonc1C(=O)N/N=C/c1ccc([N+](=O)[O-])o1	none
O=c1[nH]c(Nc2ccc(F)cc2)cc2ccccc12	RecA intein inh 65, CCHFV vOTU inh 105 | GFP chromo cs 1.6
COC(CN(C(=O)CCl)C(C(=O)NC1CCCCC1)c1ccc(Cl)cc1)OC (centres undefined)	RecA intein inh 35 | GFP chromo cs 34
Cc1cc(C)c(S(C)(=O)=O)c(Oc2cccc(C(F)(F)F)c2)n1	RecA intein inh 33 | GFP chromo cs inactive
N#Cc1c(C#N)c(O)c2ccccc2c1O	RecA intein inh 83.8 | GFP chromo cs 2.42
O=C(Cc1ccccc1)c1c[nH]c(C(=O)C(Cl)(Cl)Cl)c1	RecA intein inh 69 | GFP chromo cs 37
Cc1ccc(C)c(S(=O)(=O)NCCN2CCOCC2)c1	none
CC(=O)N(c1ccccc1)C(C)c1nc(C#N)c(C#N)nc1C (centres undefined)	RecA intein inh 62 | GFP chromo cs 38
Cc1c(C(=O)c2ccccc2C(=O)O)sc2ccccc12	none
CCCCCc1cc(=O)oc2c(C(CCN3CCCC(C)C3)c3ccc4c(c3)OCO4)c(OC)cc(OC)c12 (centres undefined)	RecA intein inh 35 | GFP chromo cs 20
O=c1[nH]c(Nc2ccccn2)cc2ccccc12	RecA intein inh 72, FBA Mtb inh 132 | GFP chromo cs inactive
CC(C)N1CCc2c(sc(NC(=O)c3cc(-c4cccs4)nc4ccccc34)c2C(N)=O)C1	none (no result: CCHFV vOTU inh)
CSc1nnc2c(=O)[nH]c(=O)n(C)c2n1	none (no result: RecA intein inh)
CN(C)c1ccc2nsnc2c1[N+](=O)[O-]	RecA intein inh 32 | GFP chromo cs inactive
Cc1cccn2c(=O)c3cc(C(=O)NCC4CCCO4)c(=N)n(C4CCCCC4)c3nc12 (centres undefined)	FBA Mtb inh active (no result: RecA intein inh)
Cc1cccn2c(=O)c3cc(S(=O)(=O)c4ccccc4)c(=N)n(Cc4ccc(F)cc4)c3nc12	none
CCc1nc2c(OCCOc3ccc(F)cc3)cccn2c1N(C)C(=O)C(C)C	none (no result: RecA intein inh)
O=C(c1ccc(Cl)cc1)c1c[nH]c(C(=O)C(Cl)(Cl)Cl)c1	RecA intein inh 80 | GFP chromo cs 3.9
CCCc1[nH]nc2c1C(c1cn[nH]c1-c1ccc(F)cc1)C(C#N)=C(N)O2 (centres undefined)	RecA intein inh 81 (no result: CCHFV vOTU inh) | GFP chromo cs 7.1
Cc1cc(C)c2c(c1)-c1c(ssc1=S)C(C)(C)N2C(=O)CSc1nncn1C	RecA intein inh 46 | GFP chromo cs 9.8
O=[N+]([O-])c1ccc(Sc2nc3ccccc3o2)c([N+](=O)[O-])c1	RecA intein inh 66 | GFP chromo cs 2
CCC(=O)Nc1cc(OC)c(NC(=S)Nc2ccccc2CC)cc1OC	none (no result: RecA intein inh)
Oc1[nH]c2ccc(Br)cc2c1N=NC(=S)N1CCOCC1	RecA intein inh 47 | GFP chromo cs inactive
CN1CCc2c(sc3c2C(=O)NC(c2ccccc2)N3)C1 (centres undefined)	none
Brc1ccc(CNc2ccc3ncccc3c2)cc1	RecA intein inh 39 | GFP chromo cs inactive
COCCCn1c(-c2ccc(Cl)cc2)n[nH]c1=S	FBA Mtb inh 28.0
Nc1ccc2c(c1)C(=O)N(CCCC(=O)O)C2=O	none
O=C(O)C1OC(Oc2c(-c3ccc(O)c(O)c3)oc3cc(O)cc(O)c3c2=O)C(O)C(O)C1O (centres undefined)	none (no result: FBA Mtb inh, GDH-TPI inh, CCHFV vOTU inh)
COc1cc(C(=O)N(Cc2ccccc2)c2cccc(C)c2)ccc1OCC(=O)N1CCOCC1	none (no result: RecA intein inh)
CCN(Cc1ccccc1)S(=O)(=O)c1ccc(C(=O)Nc2nnc(-c3ccccc3OC)o2)cc1	none
O=C(Nc1ccccc1)Nc1nnc([C@H]2C[C@H](O)[C@@H](CO)O2)s1	none (no result: RecA intein inh)
CCOc1ccc2[nH]c(=O)c(CN(Cc3nnnn3Cc3ccco3)C3CCCCC3)cc2c1	none
S=c1[nH]nc(COc2ccccc2)n1/N=C/c1c(Cl)cccc1Cl	none
O=C(N/N=C/c1c[nH]c2ccccc12)c1cc(Br)ccc1O	GDH-TPI inh 31.3
COc1ccc(/C=N/OCc2ccc(Br)cc2)c(OC)c1	none
Cc1cc2c3c(c1)C(C)CC(C)(C)N3C(=O)C2=C(C#N)C#N (centres undefined)	RecA intein inh 38.9 | GFP chromo cs 3.74
COc1cc(/C=N/NC(=S)Nc2cccc(Cl)c2C)ccc1OCC(=O)N1CC(C)OC(C)C1 (centres undefined)	RecA intein inh 55, GDH-TPI inh 33 | GFP chromo cs 37
CC1=NN(c2ccccc2)C(=O)/C1=C/c1cn(C)c2ccccc12	RecA intein inh 37 | GFP chromo cs inactive
O=C(Nc1ccccc1Cl)C1CCCN(S(=O)(=O)c2ccc(-n3cnnn3)cc2)C1 (centres undefined)	none
O=[N+]([O-])c1ccc(CSc2ccc(S(=O)(=O)N3CCCCCC3)cn2)cc1	none (no result: RecA intein inh)
Cc1cc(F)ccc1-c1cc(C(=O)NC2CCCCC2)[nH]n1	none (no result: RecA intein inh)
COc1cc(F)ccc1S(=O)(=O)N1CCN(c2ccccc2)CC1	none
O=C(c1c[nH]c(C(=O)C(Cl)(Cl)Cl)c1)c1ccc(F)cc1Cl	RecA intein inh 54 | GFP chromo cs 23
CCCCNC(=O)c1nc(C2CCN(S(=O)(=O)c3ccc(F)c(F)c3)CC2)oc1-c1ccccc1	none (no result: RecA intein inh, GDH-TPI inh)
Cc1ccc(C(c2cc(Cl)c3cccnc3c2O)N2CCN(C)CC2)cc1 (centres undefined)	RecA intein inh 75 (no result: CCHFV vOTU inh) | GFP chromo cs 8.7
CC1=C(C)CC2(SC1)C(=O)N(c1ccccc1)N=C2N (centres undefined)	RecA intein inh 76 | GFP chromo cs 4.1
COc1ccc(CCNC(=O)c2cc3c(=O)n4cccc(C)c4nc3s2)cc1OC	none
O=C1C(Cl)=C(N2CCOCC2)C(=O)N1c1ccccc1F	none (no result: RecA intein inh) | GFP chromo cs 7.2
O=C(Nc1ccccc1C(=O)O)c1ccc(NC(=O)c2ccc(Br)o2)cc1	none (no result: RecA intein inh, CCHFV vOTU inh)
N=c1c2c(-c3ccccc3)c(-c3ccccc3)n(Cc3ccco3)c2ncn1Cc1ccco1	RecA intein inh 47 | GFP chromo cs 14
